Some test systems named below: MAP3K15; MAP3K1; MAP3K2; MAP3K3; MAP3K4; MAP4K2; MAP4K3; MAP4K4; MAP4K5; MAPKAPK2; MAPKAPK5; MARK1; MARK2; MARK3; MARK4; MAST1.
Holding throughout (conditions): concentration: 1 μM, replicates: in singlicate; n = 1
The subject of a further assay is T1, MEK1.
T1 construct: gene MAP2K1

The next assay concerns T2, MEK2.
T2 construct: gene MAP2K2

A further assay deals with T3, MEK3.
T3 construct: gene MAP2K3

Another assay has as its system T4, MEK4.
T4 construct: gene MAP2K4
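Also: KINOMEscan kinase panel screen.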

As for `CN1CCN(CCCNc2nccc(-c3c(-c4ccc(F)cc4)nn4cc(C(F)(F)F)ccc34)n2)CC1` [GW621581], the “%Inh” value was 4% in the assay with MAP3K15; 4% in the assay on MAP3K1; 0% in the assay with MAP3K2; 0% in the assay on MAP3K3; 0% in the assay on MAP3K4; 0% with MAP4K2. The “%Inh” value worked out at 30% in the assay with MAP4K3; 33% in the assay on MAP4K4; 0% in the assay on MAP4K5; 5% in the assay with MAPKAPK2; 0% with MAPKAPK5; 7% in the assay on MARK1. Also, the “%Inh” value is 0% with MARK2; 16% in the assay with MARK3; 16% with MARK4; 0% in the assay with MAST1; 0% in the assay with MEK1; 0% in the assay on MEK2. Further, the “%Inh” value in the assay with MEK3 was determined as 0%; in the assay with MEK4 it was 10%.
Consider `Cc1ccc(C(=O)Nc2ccc(Nc3ccnc4cc(-c5nccs5)ccc34)cc2O)cc1.Cl` [GW494702], for which the “%Inh” value with MAP3K15 is on record as 16%; with MAP3K1, 14%; in the assay with MAP3K2 it was 0%; in the assay on MAP3K3, 0%; in the assay on MAP3K4, 19%; in the assay with MAP4K2 it was 0%. In addition, the “%Inh” value in the assay on MAP4K3 stood at 0%; with MAP4K4, 5%; in the assay on MAP4K5 it was 71%; with MAPKAPK2 it was 17%; in the assay on MAPKAPK5, 0%; in the assay on MARK1, 0%. Also, the “%Inh” value was determined as 0% in the assay on MARK2; 0% in the assay with MARK3; 0% in the assay on MARK4; 15% in the assay with MAST1; 13% in the assay on MEK1; 0% in the assay on MEK2. The “%Inh” value in the assay on MEK3 is recorded as 0%; with MEK4, 21%.
Turning to `FC(F)(F)c1ccc(/C=C/c2cncnc2Nc2ccc3[nH]c(Cc4ccccc4)nc3c2)cc1` [GW709199], the “%Inh” value in the assay on MAP3K15 was found to be 0%; with MAP3K1, 0%; in the assay with MAP3K2, 0%; in the assay with MAP3K3, 1%; with MAP3K4, 15%; in the assay on MAP4K2 it was 0%. Moreover, the “%Inh” value in the assay with MAP4K3 was 0%; in the assay with MAP4K4, 0%; in the assay on MAP4K5, 0%; with MAPKAPK2 it was 3%; in the assay on MAPKAPK5, 0%; with MARK1 it was 0%. Also, the “%Inh” value in the assay on MARK2 came to 0%; with MARK3, 28%; in the assay with MARK4 it was 8%; with MAST1, 5%; in the assay with MEK1, 0%; with MEK2 it was 25%. In addition, the “%Inh” value in the assay with MEK3 and with MEK4 was 0% throughout.
In the case of `Nc1ncc(-c2cccnc2)c2scc(-c3ccc4c(c3)CCN4C(=O)Cc3ccccc3)c12` [GSK683281], the “%Inh” value in the assay on MAP3K15 is given as 100%; in the assay on MAP3K1 it was 41%; in the assay with MAP3K2 it was 56%; in the assay on MAP3K3, 18%; with MAP3K4, 69%; in the assay on MAP4K2, 23%. The “%Inh” value was found to be 95.2% with MAP4K3; 8% with MAP4K4; 98.8% with MAP4K5; 24% with MAPKAPK2; 0% in the assay on MAPKAPK5; 0% in the assay with MARK1. Further, the “%Inh” value is recorded as 0% in the assay on MARK2; 19% in the assay on MARK3; 0% in the assay with MARK4; 0% in the assay with MAST1; 0% in the assay with MEK1; 1% in the assay on MEK2. Further, the “%Inh” value with MEK3 is recorded as 0%; in the assay on MEK4, 66%.
On to `Cl.Cl.NCC(NC(=O)c1cc(-c2ccccc2)c(-c2ccnc3[nH]ccc23)s1)c1ccccc1` (stereo not drawn) [GSK1321561], for which the “%Inh” value in the assay with MAP3K15 came to 0%; with MAP3K1, 22%; in the assay with MAP3K2 it was 27%; in the assay with MAP3K3, 0%; in the assay with MAP3K4, 0%; with MAP4K2, 64%. The “%Inh” value is listed as 0% with MAP4K3; 98% in the assay on MAP4K4; 24% in the assay with MAP4K5; 0% in the assay on MAPKAPK2; 0% in the assay with MAPKAPK5; 0% in the assay on MARK1. For the same compound, the “%Inh” value with MARK2 is 0%; in the assay on MARK3, 11%; in the assay on MARK4, 3%; in the assay on MAST1 it was 0%; with MEK1 it was 5%; in the assay on MEK2, 0%. Besides, the “%Inh” value in the assay on MEK3 turned out to be 51%; in the assay on MEK4 it was 42%.
For `COc1ccc(-c2coc3ccc(-c4nnc(SCc5ccc(OC)c(C(F)(F)F)c5)o4)cc23)cc1`, the “%Inh” value in the assay with MAP3K15 is 0%; in the assay with MAP3K1, 0%; with MAP3K2, 10%; with MAP3K3 it was 0%; in the assay on MAP3K4 it was 0%; in the assay on MAP4K2, 0%. Besides, the “%Inh” value in the assay on MAP4K3 turned out to be 0%; in the assay with MAP4K4 it was 6%; in the assay on MAP4K5, 0%; in the assay with MAPKAPK2 it was 0%; with MAPKAPK5, 23%; with MARK1 it was 5%. For the same compound, the “%Inh” value with MARK2 was 2%; with MARK3 it was 0%; with MARK4, 4%; in the assay with MAST1 it was 13%; with MEK1, 13%; in the assay with MEK2, 22%. The entries for the “%Inh” value in the assay with MEK3 and in the assay on MEK4 were 10% and 30%, respectively.
Turning to `COc1ccc(Nc2nccc(N3CCC(NC(=O)Nc4cccc(OC)c4)C3)n2)cc1` (stereo not drawn) [GSK1379742], the “%Inh” value is on record as 0% with MAP3K15; 0% in the assay on MAP3K1; 0% with MAP3K2; 0% in the assay with MAP3K3; 23% in the assay on MAP3K4; 0% in the assay with MAP4K2. The “%Inh” value in the assay on MAP4K3 was 5%; with MAP4K4, 0%; with MAP4K5 it was 0%; in the assay on MAPKAPK2 it was 9%; in the assay with MAPKAPK5 it was 0%; in the assay with MARK1, 0%. Moreover, the “%Inh” value in the assay with MARK2 is reported as 0%; in the assay on MARK3, 0%; in the assay on MARK4, 0%; in the assay with MAST1, 23%; with MEK1, 0%; with MEK2, 0%. In addition, the “%Inh” value was 0% in the assay with MEK3 and 24% in the assay with MEK4.
Consider `Cn1cc(-c2ccc3c(c2)CCN3C(=O)Cc2cccc(Cl)c2)c2c(N)ncnc21` [GSK2606590], for which the “%Inh” value in the assay with MAP3K15 was 17%; in the assay with MAP3K1, 11%; with MAP3K2, 84%; with MAP3K3 it was 56%; in the assay on MAP3K4, 52%; in the assay on MAP4K2 it was 8%. Further, the “%Inh” value with MAP4K3 came out at 71%; with MAP4K4 it was 0%; in the assay with MAP4K5, 79%; in the assay with MAPKAPK2, 19%; with MAPKAPK5, 0%; with MARK1, 2%. In addition, the “%Inh” value with MARK2 was found to be 2%; with MARK3 it was 3%; in the assay with MARK4 it was 11%; with MAST1, 0%; in the assay with MEK1, 19%; in the assay on MEK2, 0%. The “%Inh” value in the assay on MEK3 is 0%; in the assay on MEK4, 33%.
Consider `CC(=O)N1CCN(c2ccc(Nc3nccc(-c4sc(C(C)C)nc4-c4cccc(NS(=O)(=O)c5cccc(Cl)c5)c4)n3)cn2)CC1` [GSK1660437], for which the “%Inh” value with MAP3K15 was 16%; with MAP3K1, 12%; with MAP3K2, 0%; with MAP3K3, 7%; with MAP3K4, 0%; in the assay with MAP4K2, 8%. In addition, the “%Inh” value turned out to be 10% with MAP4K3; 13% in the assay with MAP4K4; 54% in the assay with MAP4K5; 19% in the assay with MAPKAPK2; 0% in the assay with MAPKAPK5; 0% in the assay on MARK1. Moreover, the “%Inh” value amounted to 0% in the assay on MARK2; 0% in the assay with MARK3; 12% in the assay with MARK4; 0% in the assay on MAST1; 1% in the assay with MEK1; 0% with MEK2. The “%Inh” value in the assay with MEK3 worked out at 23%; in the assay with MEK4, 99.2%.

The values above are taken from PMC5540273 (PLoS ONE, 2017).
